Bioassay records deposited in PubChem BioAssay by National Center for Advancing Translational Sciences (NCATS).
FMDV inh: antivirals against foot and mouth disease virus | FMDV antiviral cell-based qHTS | Potency, µM (doses to about 57.9 µM), hits mostly inhibitors | 1.2% of 410,000 active; calls by dose curve; tested in HEK293T cells; note: read-out not given here; nearly all actives have a fitted effect of over 45% in size
Sm TGR block: blocks Schistosoma mansoni thioredoxin glutathione reductase; Q962Y6; 3% of 360,000 active; Potency, µM (series often up to 114 µM), most hits filed as inhibitors; purified TGR, DTNB reduction, TNB absorbance 405 nm; AID 485364; note: nearly all actives have a fitted effect of over 60% in size
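TGR 20 nM + NADPH 100 uM (dispensed conc.), cpd preinc 15 min RT; start with NADPH (500 uM addition) then DTNB (15 mM addition). Kinetic TNB absorbance, 405 nm filter. Four-parameter Hill fit across titration.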
TbPYK inhibitor: inhibitors of Trypanosoma brucei pyruvate kinase; AID 624173; 0.12% of 410,000 active; Potency, µM (titrated, usually from 76.8 µM), hits mostly inhibitors; TbPYK enzyme, Kinase-Glo Plus ATP luminescence, 45 min; Q57TT1; note: nearly all actives have a fitted effect of over 50% in size
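ADP (130 uM final) triggers the TbPYK reaction after compound addition; incubation is 45 min at room temperature. Kinase-Glo Plus is then added and luminescence imaged. Normalized data are fitted to concentration-effect curves.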
RE007 growth inh: less growth of the S. pombe RE007 Vpr strain. S. pombe RE007 Vpr strain, BacTiter-Glo ATP luminescence, 24 h. AID 651644. Potency, µM (series often up to 92.2 µM), usual class: inhibitors. 0.21% of 360,000 active; active = well fitted falling curve with a large enough effect; inconclusive = small, poorly fitted or top-dose-only effect; inactive = no such curve, though single readings can be large or run the other way; note: nearly all actives have a fitted effect of over 50% in size
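Fission yeast RE007 carrying one integrated HIV-1 vpr copy, seeded at OD 0.01 in PMG+AL medium with 23 nL pinned compound. Grown 24 h at 30 degrees; viability read by BacTiter-Glo luminescence after 5 min.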
Each line names hits and unclear results; the compound was inactive in the other large screens. An excerpt weighted towards active compounds, which were near 3.7% of everything screened. Unless noted, calls come from the whole dose curve; as a rule, active = well fitted curve in the direction sought with a large enough effect; inconclusive = small, poorly fitted or top-dose-only effect, or another doubt; inactive = no such curve, though single readings can be large; an effect the other way counts as inactive or inconclusive.

N=C(N)c1ccc(OCCCOc2ccc(C(=N)N)cc2Br)c(Br)c1	none (no result: FMDV inh, Sm TGR block, RE007 growth inh)
COc1cc2cc(CCCOC(=O)c3ccc(C(F)(F)F)cc3)oc(=O)c2cc1OC	none
CCOC(=O)c1sc(S(C)(=O)=O)c2c1CCc1conc1-2	Sm TGR block 13µM
CO/N=C(\C(=O)N[C@@H]1C(=O)N2C(C(=O)OCOC(=O)C(C)(C)C)=C(C)CS[C@H]12)c1csc(N)n1	none (no result: FMDV inh, Sm TGR block, RE007 growth inh)
O=[N+]([O-])c1ccc2c(c1)/C(=N\O)c1ccccc1-2	none
CCOc1cc(/C=C2\CCC/C(=C\c3cc(Cl)c(O)c(OCC)c3)C2=O)cc(Cl)c1O	FMDV inh 15.8µM
CC1=NOC(=O)/C1=C\c1ccc(-c2cc(Cl)ccc2Cl)o1	FMDV inh 10µM
O=C(CCl)N1CCCC1c1ccc2c(c1)OCCO2 (stereo not drawn)	Sm TGR block 3.55µM
COc1ccc(-n2c(=O)c(-c3ccc(Cl)cc3)nc3cnc(N(C)C)nc32)cc1	none (no result: Sm TGR block, TbPYK inhibitor, RE007 growth inh)
Cc1ccc(NC(=O)CCn2c(=O)c3cccn3c3ccccc32)cc1Cl	none (no result: RE007 growth inh)
CC(=O)c1cccc(NC2c3ncccc3C(=O)N2Cc2ccco2)c1 (stereo not drawn)	Sm TGR block inconclusive
Cc1cccc(-c2nc(SCC(=O)N3CCc4ccccc43)c3c(=O)n(C)c(=O)n(C)c3n2)c1	none (no result: RE007 growth inh)
Cc1nc(NCc2ccc3nsnc3c2)sc1-c1ccn(C)n1	none (no result: Sm TGR block, TbPYK inhibitor, RE007 growth inh)
COc1cccc(C(=O)N2c3ncnn3C3(CCCCC3)[C@@H]3CCCC[C@@H]32)c1	FMDV inh inconclusive (no result: RE007 growth inh)
CN1C(=O)/C(=C\c2ccc(Br)s2)C(=O)NC1=S	FMDV inh 32µM, Sm TGR block 3.2µM
Cc1ccc(-c2ccc(C(=O)NCc3ccccc3)o2)c2ccccc12	Sm TGR block 39.8µM
CCN(c1ccc(OC)cc1)S(=O)(=O)c1c(C(=O)N2CCCCCC2)c(C)n(C)c1C	none (no result: RE007 growth inh)
CCC(=O)Nc1ccc(O)cc1	none (no result: FMDV inh, Sm TGR block, RE007 growth inh)
COc1ccc(C(=O)NC(=S)Nc2ccc(CN3CCOCC3)cc2)cc1	FMDV inh inconclusive, Sm TGR block 22µM
CC1=C(C)/C(=N\OS(=O)(=O)c2ccc(C)cc2)C=CC1=O	FMDV inh 20µM, Sm TGR block 7.94µM, RE007 growth inh 15.8µM
O=C(NCCc1nnc2n1CCN(CC1CC=CCC1)CC2)c1ccc(F)cc1 (stereo not drawn)	none (no result: Sm TGR block, TbPYK inhibitor, RE007 growth inh)
N#CC1=C(N)C2=CCCC[C@H]2[C@H](c2ccc(Br)cc2)C1(C#N)C#N	FMDV inh inconclusive, Sm TGR block 32µM
COc1cc(=O)n2c(c1C(=O)N(C)Cc1nccs1)CCN(Cc1cccc(F)c1F)CC2	none (no result: Sm TGR block, TbPYK inhibitor, RE007 growth inh)
C#CCOCCOCCOCCNc1nc(N2CCN(C(=O)[C@H](CCCCN)n3cc([C@@H](N)CO)nn3)CC2)nc(N2CCN(C(=O)[C@H](Cc3ccc(O)cc3)n3cc([C@@H](N)CC(C)C)nn3)CC2)n1	none
O=C(CC(SCc1ccco1)c1ccc(O)cc1)c1cccs1 (stereo not drawn)	Sm TGR block 28.2µM
Cc1cc(NC(=O)c2cn(C3CCCCC3)c(=O)c3c2c2ccccc2n3C)no1	FMDV inh inconclusive
Cc1sc2ncnc(N3CCC(C(=O)NNC(=O)c4ccc(Cl)cc4)CC3)c2c1C	FMDV inh 25µM
CC1=NOC(=O)/C1=C/c1ccc(-c2ccc(Cl)cc2)o1	none (no result: FMDV inh, TbPYK inhibitor, RE007 growth inh)
CCc1ccc(S(=O)(=O)c2nnn3c2nc(Nc2ccc(NC(C)=O)cc2)c2sccc23)cc1	none (no result: RE007 growth inh)
CC1=C(C(=O)Nc2cc(C)cc(C)c2)C2(CCCCC2)OC1=O	none (no result: RE007 growth inh)
O=C(Nc1nc(-c2ccccn2)cs1)c1ccco1	Sm TGR block 31.6µM, RE007 growth inh inconclusive
CC1(C)Cc2c(C#N)c(N3CCCC3)nc(-c3ccco3)c2CO1	Sm TGR block 3.5µM (no result: FMDV inh, TbPYK inhibitor, RE007 growth inh)
CCOc1cc(/C=C2/N=C(C)C(C(=O)OC)=C2O)ccc1O	none
COC(=O)C1=C(O)/C(=C\c2cc(C)n(-c3ccccc3F)c2C)N=C1C	Sm TGR block 25µM
CN(C)c1ccc(N2C(=O)CC(Sc3ccccc3C(=O)O)C2=O)cc1 (stereo not drawn)	Sm TGR block 28µM, RE007 growth inh 6.3µM
Cc1ccc(C)c(NC(=O)CSc2nc(=O)n(Cc3ccncc3)c3c2CCC3)c1	none (no result: RE007 growth inh)
CN(CCO)c1cc(Sc2nc3ccccc3s2)c2nonc2c1[N+](=O)[O-]	FMDV inh 22µM, Sm TGR block 0.32µM
CCCCN1C(=O)CC(Sc2ccccc2C(=O)O)C1=O (stereo not drawn)	Sm TGR block 20µM
CC(C)CCn1c(NCCc2ccccc2)nc2c1c(=O)n(C)c(=O)n2C	FMDV inh 20µM
COc1ccc(CNC(=O)c2ccc3c(c2)N(C)C(=O)C2CCCCN32)cc1OC (stereo not drawn)	none (no result: RE007 growth inh)
CCCc1ncc(C[n+]2ccccc2C)c(N)n1	Sm TGR block 45µM
COc1ccc(CCNC(=O)CSc2cn(CCNC(=O)c3cccc(C(F)(F)F)c3)c3ccccc23)cc1OC	FMDV inh 22µM (no result: RE007 growth inh)
O=S(=O)(/N=C(\Sc1ccc(Cl)cc1)c1ccccc1)c1ccccc1	FMDV inh inconclusive, Sm TGR block 25.1µM
CC(C)(C)N=C1C([N+](=O)[O-])=CC=C2C1=NC1(CCCCC1)N2O	Sm TGR block inconclusive
N#Cc1ccc(CN2CCC3(CC2)CCN(C(=O)c2cccc(F)c2)CC3)cc1	none (no result: Sm TGR block, RE007 growth inh)
Clc1ccccc1-c1nnc(SCc2nc(-c3ccccc3)no2)n1-c1ccccc1	FMDV inh 25µM (no result: RE007 growth inh)
CC[C@]1(c2ccccc2C)ON(c2ccccc2C(F)(F)F)C1=O	Sm TGR block 56µM
Cc1c(Cl)cccc1-c1ccc(C(=O)Nc2ccc(F)cc2)o1	none (no result: RE007 growth inh)
Cc1ccc(CNC(=O)[C@H]2C[C@@H]2[C@H](NP(=O)(c2ccccc2)c2ccccc2)c2ccccc2)o1	Sm TGR block 50.1µM
CN(Cc1cccnc1)C(=O)CC1C(=O)NCCN1CC(c1ccccc1)c1ccccc1 (stereo not drawn)	Sm TGR block inconclusive
O=C(NCC1CCC2(CCN(Cc3cnn(-c4ccc(F)cc4)c3)CC2)O1)c1ccccc1 (stereo not drawn)	none (no result: Sm TGR block, TbPYK inhibitor, RE007 growth inh)
C=CCc1cc(/C=C/c2nc(O)c([N+](=O)[O-])c(=O)[nH]2)cc(OC)c1O	Sm TGR block 44.7µM
Cn1c(=O)c([N+](=O)[O-])c(-n2ccnc2)c2ccccc21	FMDV inh 32µM, Sm TGR block 35µM
COc1cccc(CCc2nnc(CCC(=O)NCCc3cccc(C)n3)o2)c1	none
Cc1ccc(N2C(=O)NC(=O)/C(=C\c3cnc(-c4ccccc4)nc3)C2=O)cc1	Sm TGR block 1.58µM, RE007 growth inh inconclusive
CCS(=O)(=O)Nc1cccc(C2=NN(S(=O)(=O)c3ccc(C)cc3)C(c3ccco3)C2)c1 (stereo not drawn)	Sm TGR block inconclusive
Cc1ccc(S(=O)(=O)N2CCN(c3ncnc4scc(-c5ccccc5)c34)CC2)cc1	none (no result: Sm TGR block)
CC1(C)CC[C@]2(C(=O)n3ccnc3)CC[C@]3(C)[C@H](C(=O)C=C4[C@@]5(C)C=C(C#N)C(=O)C(C)(C)[C@@H]5CC[C@]43C)[C@@H]2C1	FMDV inh 1.41µM (no result: Sm TGR block)
O=[N+]([O-])C1=CC=C2C(=NC3(CCCCC3)N2O)C1=NCCc1ccccc1	Sm TGR block 44.7µM
CCN(CC(=O)Nc1ccc(NC(C)=O)cc1)Cc1c(O)ccc2cc(Br)ccc12	Sm TGR block 0.79µM
CCOC(=O)c1cccc(NC(=O)/C=C/c2ccc3c(c2)OCO3)c1	FMDV inh 39.8µM
Cc1ccc(CN2C(=O)CCC2C(=O)NCc2ccco2)cc1 (stereo not drawn)	none
